According to PubChem BioAssay AID1259343 (VanderVen Lab, College of Veterinary Medicine, Cornell …, 2017):
Among all 6,200 compounds or so, about 2,900 (47%) were called active. So high a share suggests a set chosen from earlier hits. This is one part of the list. Values without a mark were called inactive. Rule as the data show it: active = inhibition above about 50%; inactive = the rest.

Experiment: Mycobacterium tuberculosis growth inhibition, primary screen (AID 1259343)
Details: inhibition: at 10 µM, active compounds read high; outcome: 10 uM

Row | SMILES | inhibition
1 | CC(NC(=O)CCc1nnc(Cc2ccc(-c3ccccc3)cc2)o1)c1ccccc1 (stereo not given) | 37.7%
2 | Cc1cc(NC(=O)C(C)(C)Oc2ccc(Cl)cc2)n(-c2nc(C)c(C)c(=O)[nH]2)n1 | 100% (active)
3 | O=c1[nH]c(=S)[nH]nc1-c1ccc2c(c1)OCCO2 | 36.5%
4 | COc1ccc(NC(=O)c2ccc3c(c2)NC(=O)C(C)S3)cc1 (stereo not given) | 57.4% (active)
5 | CC(C)N1C(=O)C(=Cc2ccc(O)cc2)SC1=S | 36.9%
6 | O=C(O)c1c[nH]c2c(ccc3ccccc32)c1=O | inactive
7 | Brc1ccc2nc(CSc3nc4ccccc4s3)cn2c1 | inactive
8 | CCCNC(=O)COc1c(Cl)cc(Cl)c2ccc(C)nc12 | 72.1% (active)
9 | COC(=O)CSc1nnc(N2CCN(c3ccccc3)CC2)s1 | 75.5% (active)
10 | COc1ccc(-n2nc3ccc(N)cc3n2)cc1 | -45%
11 | CCCc1cc(N2CCCC2)n2nc3nc(C)cc(C)c3c2n1 | 22%
12 | c1ccc(Cc2nnc(SCc3cccc4ccccc34)o2)cc1 | 4.35%
13 | O=[N+]([O-])c1cnc(Nc2cccc(Cl)c2)c([N+](=O)[O-])c1 | 97.7% (active)
14 | Cc1cc(NC(=O)C2(C)CCOCC2)nc(C(C)C)n1 | -0.19%
15 | O=S(=O)(c1cccs1)n1nnc2ccccc21 | 52.1% (active)
16 | N#Cc1c(N)sc2c1CCN(c1nccc(C(F)(F)F)n1)C2 | -0.04%
17 | CCCc1nnc(-c2cc3ccccc3[nH]2)o1 | 38.4%
18 | CC(=O)Nc1cccc2c1NCCC2 | -0.59%

Row | SMILES | inhibition
19 | CCCCS(=O)(=O)NCC1CCCCC1 | 25.9%
20 | CC(C)(C)C1CCc2c(C(=O)N/N=C\c3ccoc3)csc2C1 (stereo not given) | 79.8% (active)
21 | CC(C)c1ccc(NC(=O)c2ccc(S(N)(=O)=O)cc2)cc1 | 2.35%
22 | C=C(C)CN(CC)c1nc(N)c(C#N)c(C(C#N)Cc2ccc(C)cc2)c1C#N (stereo not given) | 21.1%
23 | O=C(Nn1cc([N+](=O)[O-])cn1)c1cccc(COc2ccc(Br)cc2)c1 | 78.8% (active)
24 | CCc1nc2sc3c(NCC4CCCO4)ncnc3c2c2c1CCCC2 (stereo not given) | 57.2% (active)
25 | CCc1ccc(CN(C)Cc2nc(-c3cccc(Cl)c3)no2)nc1 | 24.1%
26 | O=C(Nc1ccc(-c2ccccc2)cc1)N[C@@H](Cc1ccccc1)C(=O)N1CCC(C(=O)N2CCCCC2)CC1 | 76.3% (active)
27 | COc1cccc(C2=NN(C(C)=O)C(C(=O)N(CC(C)C)CC(C)C)O2)c1 (stereo not given) | -4.2%
28 | O=C(O)COc1ccccc1-c1nc(-c2ccccc2)c(-c2ccccc2)[nH]1 | 13.8%
29 | Cc1ccc(NC(=O)N(C)Cc2cccc(F)c2)c(Cl)c1 | 9.23%
30 | CCOc1ccc(NC(=O)COC(=O)c2ccc(Cl)cc2O)cc1 | 94.7% (active)
31 | CCCSc1ncccc1C(=O)Nc1ccc(-c2ccccc2)cc1 | 89.9% (active)
32 | N#Cc1ccc(NC2CCN(c3ncccn3)CC2)cc1C(F)(F)F | 26.1%
33 | CCN(CC)c1ncnc(N2CCC(c3ccccc3)CC2)c1N | 56.1% (active)
34 | O=S(=O)(NCCCNS(=O)(=O)c1ccc(Cl)cc1)c1ccc(Cl)cc1 | -18.2%
35 | CCCCNC(=S)N(C)N=Cc1c(F)c(F)c(F)c(F)c1F | 58% (active)
